ALDH1A1 inh – ALDH1A1 (human) enzyme inhibition | P00352 | Purified ALDH1A1, NADH fluorescence, propionaldehyde substrate | Potency, µM (titrated, usually from 75.3 µM), inactives show at the highest dose activity, negative = inhibition, actives largely listed as inhibitors | 7.3% of 220,000 active | AID 1030;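 further: potency means the concentration at half of the fitted maximal effect; plate controls were no enzyme wells and a reference inhibitor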
Target sequence (P00352 whole entry, looked up): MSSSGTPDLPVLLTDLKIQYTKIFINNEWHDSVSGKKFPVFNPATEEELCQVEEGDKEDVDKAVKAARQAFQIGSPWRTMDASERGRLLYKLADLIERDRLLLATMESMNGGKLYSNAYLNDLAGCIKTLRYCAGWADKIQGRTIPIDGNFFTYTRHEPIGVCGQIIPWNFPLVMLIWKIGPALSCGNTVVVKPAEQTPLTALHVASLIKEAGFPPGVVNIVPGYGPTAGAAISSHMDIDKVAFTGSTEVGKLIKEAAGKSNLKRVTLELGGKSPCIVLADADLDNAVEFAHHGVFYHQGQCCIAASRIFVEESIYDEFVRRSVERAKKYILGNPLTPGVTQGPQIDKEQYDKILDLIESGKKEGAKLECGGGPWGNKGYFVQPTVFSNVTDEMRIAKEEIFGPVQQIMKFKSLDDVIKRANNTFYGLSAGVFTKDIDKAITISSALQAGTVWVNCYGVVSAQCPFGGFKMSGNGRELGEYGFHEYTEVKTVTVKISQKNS
HPGD inh – HPGD (human) dehydrogenase inhibition. P15428. purified HPGD, NADH fluorescence kinetic, PGE2 substrate. Potency, µM, for the others: at the highest dose activity change, negative = inhibition, actives largely listed as inhibitors. 4.3% of 150,000 active. AID 894; further: potency means the concentration at half of the fitted maximal effect
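NADH formation kinetics: reaction with 30 uM PGE2 and 1 mM NAD+ (final), 20 nM enzyme, Tris-HCl pH 8 with Tween 20, after 15 min compound preincubation at room temperature. Fluorescence change, last versus first of five reads.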
PNC assembly inh – inhibitors of perinucleolar compartment assembly. PC3M PTB-GFP, PNC prevalence imaging, 16 h; hits give low values. activity change (PNC), negative = inhibition, % at 10 µM. 3.1% of 140,000 active. AID 2417;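 active means readout at or below -70, meaning at least 70% loss of cells showing the perinucleolar compartment, a nuclear body marking cancer cells; inconclusive means readout between -30 and a set limit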;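 further: plate controls were DMSO wells for no effect and camptothecin positive control wells for full effect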
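PC3M cells stably expressing PTB-GFP, 750–1000 cells/well, treated 16 h at 37 °C with compound (23 nl of library stock), in duplicate. After paraformaldehyde fixation and Hoechst stain, imaged at 20x; PNC prevalence scored by image analysis.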
* = called active by the depositor; ? = inconclusive; nt = no result given; [ ] = another dose, or the depositor's remark. A selection: hits, their analogues and other compounds. The true share with any hit is near 11%. Unless noted, the call rests on the fitted dose curve; in most records, active means well fitted inhibition curve with a large enough effect (not every such curve was filed as active); inconclusive means small, poorly fitted or top-dose-only effect, or another doubt; inactive means no such curve, though single readings can be large or run the other way. Unless noted, on the % scale 0 is the no-effect control and ±100 the full control effect.

SMILES	ALDH1A1 inh	HPGD inh	PNC assembly inh
Cc1cc(C)c(C#N)c(SCC(O)CS(=O)(=O)Cc2ccccc2)n1 (configuration not stated)	28µM*	-18%	45
O=C(c1csc(Nc2ccccc2Cl)n1)N1CCCC1	22µM*	16µM*	30
Cc1cc(=O)[nH]c(N/N=C/c2c(C)nn(-c3ccc(F)cc3)c2Cl)n1	6.3µM*	nt	nt
CS(=O)(=O)N1CCC[C@@]2(CCN(Cc3nccs3)C2)C1	3%	-5%	nt
Cn1cnnc1SCC(=O)N1N=C(c2ccc(Cl)cc2)CC1c1ccco1 (configuration not stated)	3%	nt	nt
CCc1ccccc1NC(=O)Nc1cc(F)ccc1F	-3%	nt	nt
CCOC(=O)N/N=C(\C)c1ccc(-n2cnnn2)cc1	6%	nt	nt
COCCOC(=O)c1[nH]c2c(c1C)C(=O)CC(c1ccco1)C2 (configuration not stated)	?	-11%	-95*
O=C1[C@H]2[C@H](ON3CCCC[C@H]23)C(=O)N1c1ccc(Cl)cc1	-3%	nt	nt
COc1ccccc1N(C(=O)c1cncc(Br)c1)c1nc(-c2ccc(C)cc2)cs1	8%	-19%	?
Cc1ccc(/C=C/C(=O)N2CCC(Cc3ccccc3)CC2)cc1	-14%	-7%	-18
O=C(NC(=S)Nc1ccc2ncccc2c1)c1ccccc1	3.5µM*	nt	nt
COc1ccc(N2CCN(C(=O)CCS(=O)(=O)c3ccc(OC)cc3)CC2)cc1	6%	nt	nt
CCC(=O)Nc1nnc(SCC(=O)NCCc2ccc(OC)c(OC)c2)s1	-12%	nt	nt
CCCN1C(=O)C2(C(C(=O)c3ccc(C)o3)=C(O)C(=O)N2CCCN2CCOCC2)c2ccccc21 (configuration not stated)	10µM*	-4%	?
CC(OCCN1CCCC1)(c1ccc(F)cc1)c1ccc(F)cc1	19%	3%	?
CC(=O)Oc1ccc(N2C(=O)CC(N3CCOCC3)C2=O)cc1 (configuration not stated)	32µM*	-5%	-1
COc1cc(C=O)ccc1OCCOc1ccccc1[N+](=O)[O-]	?	?	36
CO[C@@H]1COC(=O)C/C=C\[C@@H](C)COC(=O)[C@H](COCc2ccccc2)NC(=O)C/C=C\[C@H]1C	-10%[13.5 µM]	nt	nt
COc1ccc(S(=O)(=O)N2CCCN(CC(=O)Nc3ccc4c(c3)OCO4)CC2)cc1	?	-4%	47
COc1ccc2[nH]cc(CCNc3ccnc(-c4ccccc4C(F)(F)F)n3)c2c1	8%	nt	nt
O=S(=O)(Cc1ccccc1Cl)CC(O)COc1ccccc1Cl (configuration not stated)	-4%	11µM*	-18
O=C(NCc1cccs1)c1ccccc1[N+](=O)[O-]	8%	13µM*	?
Cn1ccnc1SCC(=O)N1CCN(S(=O)(=O)c2ccccc2)CC1	2%	nt	nt
O=C(NCC1CCCO1)c1cccc(N2CCCC2=O)c1 (configuration not stated)	4%	-19%	-2
SMILES	ALDH1A1 inh	HPGD inh	PNC assembly inh
CC1CCc2c(sc(NC(=O)COC(=O)C3CCCO3)c2C#N)C1 (configuration not stated)	-13%	nt	nt
COc1ccc(C2/C=C\CN(CC(C)C)CC(=O)N2Cc2cccc(F)c2)cc1 (configuration not stated)	?	-5%	nt
COc1ccccc1C(=O)Oc1ccccc1C(=O)Nc1ccccc1	9%	nt	nt
Cc1c(C)c2ccc(OS(C)(=O)=O)c(C)c2oc1=O	-13%	-16%	31
O=C(N/N=C/c1c(Cl)cccc1Cl)c1ccccc1F	1%	-19%	-84*
CC(=O)Oc1ccccc1N(C(C)=O)S(=O)(=O)c1ccc(C)cc1	-4%	nt	nt
O=C(O)C(C(=O)/C=C/c1ccco1)=C1SCCS1	13µM*	-21%	30
O=C(O)COc1ccccc1/C=N/NC(=O)c1cccc(S(=O)(=O)N2CCOCC2)c1	-14%	nt	nt
CN(C)CCCNC(=O)C(=O)NCC1CCCO1 (configuration not stated)	3%	nt	nt
CCCSc1cc(N2CCN(C)CC2)nc(-c2ccc(OC)cc2)n1	?	-19%	-81*
Cc1oc(-c2cccs2)nc1CS(=O)CC(=O)NCCc1ccccc1 (configuration not stated)	?	32µM*	-28
O=C(Cn1cnc2c(nnn2Cc2ccccc2)c1=O)N1CCN(c2ccccc2)CC1	-2%	-13%	?
C/C=C/OC(=O)NC(c1ccccc1)[C@]1(C(C)=O)CCOC1=O (some centres not stated)	-17%[13.5 µM]	nt	nt
Cc1cccc(CSc2nc3c(c(=O)[nH]2)CCCC3)c1	11%	7.9µM*	85
CN(Cc1ccc(-n2cccn2)cc1)C(=O)c1cnn2c1NC(c1ccco1)CC2C(F)(F)F (configuration not stated)	7.9µM*	-26%	8
CSCC[C@H](NC(=O)Nc1ccc(Oc2ccccc2)cc1)C(=O)O	-6%	nt	nt
CCc1nc2c(nnn2Cc2ccc(F)cc2)c(=O)[nH]1	-8%	14µM*	?
Cc1cc(/C=C2/NC(=O)N(Cc3ccccc3F)C2=O)c(C)n1C(C)C	2µM*	-26%	?
C=Cc1ccc([C@H]2N[C@@H](C(=O)O)CC[C@@H]2C)cc1	13%[13.5 µM]	nt	nt
CN(C)c1nc(N(C)C)nc(N2CC(=O)N(c3ccccc3)C2=N)n1	1.4µM*	nt	nt
COc1ccc(CCNC(=O)C2CCN(S(=O)(=O)c3ccc(OC)c(OC)c3)CC2)cc1	-1%	0%	23
COC(=O)Cn1nnc(N2CCOCC2)n1	4%	nt	nt
COc1cc(/C=C/C(C)=O)cc(OC)c1OC	-3%	-24%	9
CCCCN(c1ccccc1)c1ncnc2c1cnn2C	8%[13.5 µM]	-11%	nt
C[N+]1(C)CC2([N+](=O)[O-])CC=C(Oc3ccccc3)C([N+](=O)[O-])(C2)C1 (configuration not stated)	12%	2%	17
SMILES	ALDH1A1 inh	HPGD inh	PNC assembly inh
O=C(CSCCOc1ccccc1)NCc1ccncc1	-1%	nt	nt
CCC(=O)Nc1nc2c(OC)ccc(C)c2s1	-5%	?	47
Clc1cccc(-c2ccc(/C=N/n3cnnc3)o2)c1	-4%	?	19
COC(=O)N1C(C)=Cc2ccccc2C1CC(C)=O (configuration not stated)	0%	-2%	nt
O=C(Nc1ccccc1)N1CCCC2(CCN(C(=O)c3ccco3)CC2)C1	20µM*	1%	nt
NC(=O)c1ccc(NC(=O)COC(=O)CC(NC(=O)c2ccccc2Cl)c2ccccc2)cc1 (configuration not stated)	2%	-4%	?
CCN(c1cccc(C(F)(F)F)c1)S(=O)(=O)c1ccc2c(c1)CCN2C(C)=O	9%	-1%	-98*
c1coc(-c2nnc(SCc3cn4ccccc4n3)o2)c1	5%	-12%	-13
O=C(CSc1nnc(-c2ccc(Cl)cc2)n1Cc1ccco1)Nc1ccc2c(c1)OCCO2	5µM*	25µM*	8

Compound activity (PubChem BioAssay)
